# Source: PubChem BioAssay AID1347426 (Functional Genomics Laboratory (NCATS/FGL), 2020)
# Screen size: about 31,000 sequences; about 1,400 (4.5%) were called active. The sample as a whole holds a higher share of actives than the screen did. Unmarked numbers belong to inactive results.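 The calls were made as follows: active = median seed-adjusted z-score above 1 or below -1; inactive = the rest.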
# Assay: Novel Modifiers of Survival Motor Neuron (SMN) Protein: Gene Identification via Genome-wide siRNA Screen;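 also: luminescence tracks full-length SMN protein made from the SMN2 reporter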
# Conditions: HEK293T SMN2-luciferase reporter, siRNA knockdown, 72 h; actives lie on both sides
# Procedure, shortened: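 HEK293T cells stably expressing an SMN2 splicing/cDNA-luciferase reporter were reverse-transfected with a druggable-genome siRNA library and read by luminescence at 72 hours; hits defined by MAD score above 1.0 or below -1.0.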
row,Sequence,median seed-adjusted z-score
1,GCUCCUGUAUGAAUGCAAUTT against FBP2,0
2,GGAGCAGUCACUUACAGAATT against PINK1,0.192
3,CCUUCUGUAGGAUGCAUUUTT against LY6G5B,-1.29 (active)
4,CAGUGCAACCUGGAGAGAATT against NRBP2,0.093
5,CAGUAUACGUGGUGCACGATT against PFKL,0
6,GAGUAUGCCGUGAAGAUCATT against RPS6KA2,0.139
7,CGAAUUUCCUAGUAAACCATT against TFAP2C,1.28 (active)
8,GGUCGAAUGAUAAGGUGUATT against PTK2,-0.0806
9,GAAUCUACAGGAAACGAGATT against SETD8,-1.52 (active)
10,GAUAAAAACAGUCCUUUCUTT against FXYD3,0.254
11,CCUUAUCCGCUACCUCCAATT against TAF5L,0.409
12,GAAGGGAAAUGAGUACCGATT against TRIM68,-0.628
13,CUAUGUCGUUGAAAACCAUTT against KCNE1,-0.347
14,GAGAAGAAGUUCUUAAGGATT against ALKBH8,-0.487
15,AGCAGAAGAUGGUAGAUGATT against VIL1,0.368
16,GGCUAUUGAUUGUCCACAUTT against L2HGDH,-0.346
17,GGACUUGCUCGGCUCUAUATT against CRKRS,-1.16 (active)
18,CUACUUCCUUUAUCCCGAUTT against BDH1,-0.0253
19,GGCUGAAUUAUGACCGGAATT against PPFIA4,0.0399
20,GCAUGAGUGUUGAUAGGUATT against AGTR2,0.204
21,GACAGACUGUGCAUAUGUATT against GPR15,0.101
22,CGUAGUAUAUUAACAAGUATT against MKKS,1.03 (active)

row,Sequence,median seed-adjusted z-score
1,CCCUUAAUAGAGAGAGUUATT against AADAT,0.0891
2,GGAUUAUUUCUGGUUCCUATT against ATP8A2,0
3,GAAGAGAACUUCUGCCGUATT against MST1,-1.47 (active)
4,GGUACUUCGUGAUCCGCAUTT against NECAP2,-0.539
5,CUCUAACUAUGAUCUCGUUTT against CDS1,0.0208
6,GGAAUUAUUACAAGGUAAATT against EIF3E,0.549
7,CAUUUAUGACAAUCGGAUATT against OGT,0.411
8,GGAAGAAAGCGGGACUUUUTT against PPME1,0.342
9,CAAAAGUAUUCUUAGGAAATT against SLC25A15,-0.0116
10,CCUUGACCAUGAAAAAGAATT against ZNF704,-0.15
11,GGAAGAAUGUGGUUUGCGATT against GFOD2,-0.0447
12,CCAUUGACAAUUCAACUUATT against ST8SIA1,-0.25
13,GGCAUACAGUUCCGAGAAATT against AGL,-0.385
14,CAAAUACAGUGAGGACAUUTT against GPR83,0.105
15,GACACUUGCUUAGAAGUAATT against LRP12,0.416
16,GACUAAAGAUUCAGAUAAATT against TRIM13,0.712
17,UGAAGACCCAGAGAUGUAATT against PTN,-0.174
18,GUGUUAUAACAAUCGAAGATT against CAPSL,-0.168
19,CCAACAAACUCACCAUACATT against KREMEN1,0
20,GCAACGAGUUCAACCUGGATT against RAB11B,-0.857
21,GACUGGUUAUUACGUCUUATT against SYNJ1,0
22,GAAGCGGCAUUAGCAGAGATT against ISOC1,0.104

row,Sequence,median seed-adjusted z-score
1,GGAAGAACAUGACAACCAATT against IFIT1,-0.489
2,CGAACUGCUUUAUGACCUATT against KIF20A,0.906
3,GGUUAACCCAGAACGUAAATT against TCP1,-1.02 (active)
4,CACUCGCAGUUAAUAUCAUTT against AZIN1,-1.14 (active)
5,CCAUCAUGAUGCUAGCUAUTT against AP3B2,-2.45 (active)
6,GGAGGUUAAAGUGAAGAUUTT against MORF4L2,0.389
7,GGAUUACAGUGUCCAAAGATT against ADRA1A,-1.06 (active)
8,GCUAACCACUUGGAAGAUATT against PRMT7,0.204
9,CAGGUACCGUCAUCACAUUTT against PCDHA7,0.552
10,GCUUUUGAACUAUUUGAUATT against CETN3,-0.0815
11,GCAACAGUAUUUCGGUAUATT against CHEK1,-5.1 (active)
12,GCUUAUGGUUGAUCAGUUATT against RNF7,-1.18 (active)
13,CAAGUUCCUUAACAAGGAATT against EIF2B4,0
14,UGUCCACGGUUAAAAUUAUTT against CCL16,-0.308
15,GCACUUUACCAUUAGACAATT against LDB2,-0.0847
16,CAUCCAAGAUUAUAGUGGATT against PNLIP,0.385
17,CGAACAAAACGGGCCUGGATT against FOXA2,0.883
18,CAAGCAUGGUCUUUCUACUTT against TUBB2A,1.03 (active)
19,GGAAAUUACGGCUACAGAATT against AP1S3,0.153
20,GGAAAGCAACAUACAGACATT against FABP6,0.122
21,GCGGCAAUCUUGGGAGUAATT against TMPRSS11B,-0.545
22,GAAAGACUUGUUUAUAUUATT against ADRB1,1.06 (active)

row,Sequence,median seed-adjusted z-score
1,GUCUUUCAGGUGUACCCAUTT against GATA1,0.371
2,CCAUCGCAGAGGGAGAUAATT against USP43,0
3,AGCUAGGCCUGGAUAUCGATT against KRT83,1.15 (active)
4,GAGUCGGAGUCGAAGUAGATT against NKTR,-1.1 (active)
5,GAGCCGUACUAUGACCUGATT against SSTR2,-0.162
6,CCACAAGAGUUCGAACUCATT against ZFX,-0.581
7,GGCGCACGCUUUUCUCUAATT against ACTR1A,1.28 (active)
8,GCAUGCAGAUGUUCGGCAATT against CACNA1F,0.22
9,GCCUCUAAGUCUCGAGGAATT against TRPM3,-0.633
10,CGCUUGGAGAGGCUACAAATT against FXR2,-0.133
11,GAACUAUCAGAGCAGUUUUTT against LONP2,1.52 (active)
12,CGUGCACUAUAUUGCAGUUTT against PRMT2,0.0895
13,GCCUAUGACCUUCUACUUUTT against SLC31A1,0
14,GCACGAAGCUUUCCCUGGATT against KRT78,0.306
15,GGUUCUGAAAUGUUCGUCATT against ZDHHC22,0.00446
16,AGGUUUGGCUCAACUCUGATT against P2RX2,0.0454
17,AUACCUGAACAGUCCCUCATT against NOBOX,-0.426
18,GCAGUUGGAGAGAUAAUAATT against VRK1,-0.148
19,GGUGUUUGAUUGUGAGAAUTT against UBE2G1,0.174
20,GCGCAGCUCUGGAAUUUGATT against OXCT2,-0.449
21,GGACGACUCUGAUCUGGAUTT against DYNC1I1,-0.716
22,GGAUACUUCAGGACUAGAATT against PNN,1.29 (active)

row,Sequence,median seed-adjusted z-score
1,GACUGAAUGAUAUGAAAGATT against RHOQ,-0.328
2,GCAUGGUCAUAGGCCUGAUTT against CYB561,0
3,CAGCUGUACCGAUUAAGCATT against MEP1A,0.209
4,CUUCAAAGGUGACAAGUAUTT against MMP24,-1.28 (active)
5,CUAAGAUGGUUAUCAAGAATT against SLC1A2,0.249
6,AGAGGGCACUGGACCUGAATT against UQCRB,0.348
7,GGAAAAACCUUCUACCUGATT against ZNF12,-0.144
8,GGAGUAACUGAGAUAGAAATT against AGPAT3,0
9,GAGUCAUUAUUGACAACAATT against APH1B,-0.135
10,GACCGGCCGUUCAGAAUGATT against RPUSD1,0.327
11,GGACUUAAGCGACAACGCATT against RANGAP1,-0.0379
12,GCAGCUGAGUUCUACAAGATT against RAG1,-1.35 (active)
13,GGCCCUAUGUAUAUGCUUUTT against AK3,-0.0313
14,ACACCAGGGUUGUCUACAATT against LCAT,0.526
15,CACCCUAAUGGAUACAGCUTT against NTSR2,-0.125
16,CUUUCCGUGUGAAAUCAAATT against ZNF761,0.291
17,GAAUUGAAACGAGCUAGAATT against TAF13,-0.919
18,AGAUAUUUGUUAUCGCUGUTT against CNBP,-1.14 (active)
19,CAACAACACCUGUUGCUUUTT against RGS17,-0.627
20,GCAAGAUCCGAGAAGAAUATT against TUBB,-0.307
21,AGAUGAUCGCUGAGUUCAATT against TNNC2,-0.773
